# From PubChem BioAssay AID1898 (National Center for Advancing Translational Sciences (NCATS), 2009)
# This is one part of the list. Inconclusive results are not listed. A number with no mark means an inactive call. Calls follow the shape of the dose curve; as a rule, active = well fitted curve in the direction sought with a large enough effect; inconclusive = small, poorly fitted or top-dose-only effect, or another doubt; inactive = no such curve, though single readings can be large or run the other way.
# Experiment: Secondary assay for Activators of Human Pyruvate Kinase M2 isoform - Cell Titer Glo cytotoxicity assay; also: % of control where 0% means no effect
# Settings: HeLa viability, CellTiter-Glo ATP luminescence, 24 h; series mostly up to 57.5 µM; activity change, negative = cytotoxicity: at the top concentration
# Description: NIH Chemical Genomics Center [NCGC] Matthew G. Vander Heiden, M.D., Ph.D. [Harvard Medical School, 77 Avenue Louis Pasteur, Boston, MA 02115] MLPCN Grant: 1 R03 MH085679-01 NCGC Assay Overview: We have identified a series of activators of the M2 isoform of human pyruvate kinase. The assay described here examines the cytotoxicity of these compounds by measuring the total ATP content of Hela cells after 24 hrs of exposure to compound.
# Assay Protocol: 500 Hela cells/ 4ul in media (DMEM with high glucose, 10% FBS, 1x Pen Strep, 1x NEAA) were dispensed into a white solid 1536-microwell plate with a Thermo Multidrop. The plates were incubated at 37 degrees Celsius for 24 hours. The cells were then treated with compounds using the Kalypsys pin tool, delivering 23 nl of test compounds and the control doxorubicin. The plates were then incubated for an additional 24 hours at 37 degrees C after which 4 ul of Promega Cell-Titer Glo was dispensed using the Thermo Multidrop. The plates were incubated at room temperature for 10 min before reading luminescence on the Perkin Elmer ViewLux with images collected with 2x binning and a 5 sec exposure time.
row,SMILES,"activity change, negative = cytotoxicity [%]"
1,O=S(=O)(NCCCCCCNS(=O)(=O)c1c(F)cccc1F)c1ccc2c(c1)OCCO2,-2.79
2,O=C(NCc1ccccn1)c1c(O)c2c([nH]c1=O)CCCC2,1.11
3,Cn1c2cc(B(O)O)sc2c2cnn(Cc3ccccc3F)c(=O)c21,5.07
4,O=S(=O)(NCC1CN(S(=O)(=O)c2ccc3c(c2)OCCO3)C1)c1c(F)cccc1F,7.45
5,CN(C)N=Nc1ccc2nc[nH]c2c1,-5.89
6,CC(=O)c1cc(C#N)c(SCC(=O)Nc2nccs2)nc1C,-6.98
7,Cc1cc2c(s1)c1cnn(Cc3c(F)cccc3Cl)c(=O)c1n2C,0.849
8,O=S(=O)(NC1CCN(S(=O)(=O)c2ccc3c(c2)OCCO3)CC1)c1c(F)cccc1F,-10.7
9,O=C(NCc1cccs1)C1CCN(S(=O)(=O)c2ccc3c(c2)OCCO3)CC1,7.05
10,CSc1nc2ccc(S(=O)(=O)N3CCc4ccccc43)cc2s1,-25.9
11,Cc1ccc(Cn2ncc3c4sc(C)cc4n(C)c3c2=O)c(C)c1,-8.1
12,O=C(c1c(F)cccc1F)N1CCN(S(=O)(=O)c2ccc3c(c2)OCCO3)CC1,-20.9
